Results from PubChem BioAssay (NCI).
Compounds without any hit were thinned out: in the full panel of roughly 83,000, 20% have a hit.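 Plates (96-well) were seeded with cells, treated with compound at one concentration, and incubated for 48 hours before percent growth was determined.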 Active and inactive are the calls of the source. Rule for the calls: active = growth percent below 10; inactive = the rest.

What follows are compounds tested on SNB-75 CNS (assay: NCI-60 one-dose screen, 48 h (100 = growth as untreated, 0 = no growth, -100 = all killed)). Conditions: 10 µM unless noted.

| SMILES | growth |
| --- | --- |
| CN1CC=C(c2cc(NC(=O)Nc3ccc(Oc4ccnc(NC(=O)C5CC5)c4)c(F)c3)cc(C(F)(F)F)c2)CC1 | -76.4% (active) |
| COc1ccc(C(=O)c2cc(OC)c(C)c(OC)c2)cc1OC(=O)CCl | 38.1% (inactive) |
| NC(=O)C(O)(c1ccccc1)c1ccccc1 | 89% (inactive) |
| CCOC(=O)C(=Cc1c(-c2ccccc2)[nH]c2ccccc12)C(=O)OCC | 48.4% (inactive) |
| C=C(C)[C@@H]1CC[C@]2(C(=O)OCCCC[P+](c3ccccc3)(c3ccccc3)c3ccccc3)CC[C@]3(C)[C@H](CC[C@@H]4[C@@]5(C)CC[C@H](OC(=O)C(Cl)Cl)C(C)(C)[C@@H]5CC[C@]43C)[C@@H]12 | -46.6% (active) |
| CC(=O)Nc1ccc2c(c1)Cc1cc(F)ccc1-2 | 87.4% (inactive) |
| Cc1nccc2c3ccc(OCc4cn(-c5ccccc5)nn4)cc3n(CCCc3ccccc3)c12 | 73.8% (inactive) |
| N#Cc1c(NC(=O)c2cccs2)[n+]([O-])c2cc(C(F)(F)F)ccc2[n+]1[O-] | 92.6% (inactive) |
| O=C(Nc1ccccc1)NS(=O)(=O)c1c[nH]c(=S)[nH]c1=O | 89.2% (inactive) |
| O=C(CSC(=S)N1CCCCC1)Nc1ccccc1 | 93.1% (inactive) |
| COc1ccccc1-c1ccc2nc(NC(=O)Nc3cc(C(F)(F)F)cc(C(F)(F)F)c3)sc2c1 | 8.11% (active) |
| Cc1cc(Cl)cc(CN(Cc2ccccc2)Cc2c(O)ccc3ccccc23)c1O | 94.5% (inactive) |
| Cn1cc(-c2ccc3c(c2)ncn3-c2ccc(CC(=O)Nc3cc(C(C)(C)C)on3)cc2)cn1 | -20.6% (active) |
| COc1ccc2nc(-c3ccc(Cl)cc3)cc(C(=O)N3N=C(c4ccc(N)cc4)CC3c3ccccc3)c2c1 (centres undefined) | 44.3% (inactive) |
| COc1cc(C(=O)Nc2cc(O)c(C/C=C(\C)CCC=C(C)C)c(O)c2)cc2c1O[C@]1(C)CC[C@@H](O)C(C)(C)[C@H]1C2 | 20.2% (inactive) |
| C=C(C)[C@@H]1CC[C@]2(C(=O)NCCCO)CC[C@]3(C)[C@H](CC[C@@H]4[C@@]5(C)CCCNC(C)(C)[C@@H]5CC[C@]43C)[C@@H]12 | 72.2% (inactive) |
| Nc1ccc2c(c1)C(=O)C(=O)c1c-2nc2ccccn12 | 37.5% (inactive) |
| CC(C)NS(=O)(=O)c1cccc(-c2ccc3c(=O)n(CCCN)c4c(c3c2)C(=O)c2ccccc2-4)c1 | 82.3% (inactive) |
| CCSc1nc(Cl)c(C#N)c(-c2ccc(F)cc2)n1 | 80.3% (inactive) |

| SMILES | growth |
| --- | --- |
| COc1ccc(-c2[nH]c3ccc(OC)cc3c2C=C(C#N)C#N)cc1 | 21.3% (inactive) |
| OCCNc1nc(NCCO)nc(Nc2ccc(C3=NN(c4cc(Cl)cc(Cl)c4)C(c4ccccc4)C3)cc2)n1 (centres undefined) | 52.5% (inactive) |
| COc1ccc2[nH]c(=O)c(/C=C/C(=O)c3ccccc3OC)cc2c1 | -11.5% (active) |
| CC(=O)Nc1nc2c(c(N)c1C#N)C(c1cccc(Cl)c1)C1=C(CCCC1=O)N2c1sc2c(c1C#N)CCCC2 (centres undefined) | 81% (inactive) |
| C#C[C@@]1(O)[C@@H](CO)O[C@@H](n2cnc3c(-c4ccccc4)ncnc32)[C@@H]1O | 85.7% (inactive) |
| COc1cc(-c2cn(-c3ccc(Cl)c(Cl)c3)c(=O)[nH]2)cc(OC)c1OC | 104% (inactive) |
| Nc1ccc(C2=NN(C(=O)c3cc(-c4ccc(Cl)cc4)nc4ccccc34)C(c3ccccc3)C2)cc1 (centres undefined) | 40.2% (inactive) |
| Cc1c(Cl)cccc1NC(=O)c1sc2nc3c(cc2c1N)COCC3 | 19.4% (inactive) |
| CC1CCN(CCCCCOc2ccc3oc4ccccc4c(=O)c3c2)CC1 | 84.7% (inactive) |
| O=S(=O)(Nc1nccs1)c1ccc(Nc2nc(-c3ccncc3)cs2)cc1 | 84.7% (inactive) |
| N#Cc1c(-c2ccc(F)cc2)nc(N/N=C/c2cccc(O)c2)nc1N1CCOCC1 | 73.9% (inactive) |
| COc1cc(-c2csc(NC(=O)Nc3cc(Cl)cc(Cl)c3)n2)cc(OC)c1OC | -29.2% (active) |
| COc1ccc(C(=O)c2cc(F)c(F)c(OC)c2F)cc1OC(=O)CCl | 42.9% (inactive) |
| Cc1c(Cl)cccc1NC(=O)c1sc2nc3c(cc2c1N)CCCCCC3 | -6.81% (active) |
| C#C[C@@]1(O)[C@@H](CO)O[C@@H](n2cc(-c3ccco3)c3c(N)ncnc32)[C@@H]1O | 14.6% (inactive) |
| COc1cc(/C=C/C(=O)c2ccc(NC(=O)CSc3nnc(-c4cc(OC)c(OC)c(OC)c4)n3-c3ccccc3)cc2)cc(OC)c1OC | 45.4% (inactive) |
| COc1ccccc1C(=O)/C=C/c1cc2cccc(OC)c2[nH]c1=O | 34.3% (inactive) |
| CN1C(=O)c2cc(Cl)nc3c(NC(=O)c4cccc(Cl)c4)c(Cl)c(NC(=O)c4cccc(Cl)c4)c1c23 | 75.3% (inactive) |

Each compound was assayed on SNB-19 CNS in the same assay as above. Conditions: 10 µM unless noted.

| SMILES | growth |
| --- | --- |
| CN1CC=C(c2cc(NC(=O)Nc3ccc(Oc4ccnc(NC(=O)C5CC5)c4)c(F)c3)cc(C(F)(F)F)c2)CC1 | 2.04% (active) |
| COc1ccc(C(=O)c2cc(OC)c(C)c(OC)c2)cc1OC(=O)CCl | 28.4% (inactive) |
| NC(=O)C(O)(c1ccccc1)c1ccccc1 | 99.4% (inactive) |
| CCOC(=O)C(=Cc1c(-c2ccccc2)[nH]c2ccccc12)C(=O)OCC | 106% (inactive) |
| C=C(C)[C@@H]1CC[C@]2(C(=O)OCCCC[P+](c3ccccc3)(c3ccccc3)c3ccccc3)CC[C@]3(C)[C@H](CC[C@@H]4[C@@]5(C)CC[C@H](OC(=O)C(Cl)Cl)C(C)(C)[C@@H]5CC[C@]43C)[C@@H]12 | 11% (inactive) |
| CC(=O)Nc1ccc2c(c1)Cc1cc(F)ccc1-2 | 103% (inactive) |
| Cc1nccc2c3ccc(OCc4cn(-c5ccccc5)nn4)cc3n(CCCc3ccccc3)c12 | 79.3% (inactive) |
| N#Cc1c(NC(=O)c2cccs2)[n+]([O-])c2cc(C(F)(F)F)ccc2[n+]1[O-] | 106% (inactive) |
| O=C(Nc1ccccc1)NS(=O)(=O)c1c[nH]c(=S)[nH]c1=O | 106% (inactive) |
| O=C(CSC(=S)N1CCCCC1)Nc1ccccc1 | 99.6% (inactive) |
| COc1ccccc1-c1ccc2nc(NC(=O)Nc3cc(C(F)(F)F)cc(C(F)(F)F)c3)sc2c1 | 25.1% (inactive) |
| Cc1cc(Cl)cc(CN(Cc2ccccc2)Cc2c(O)ccc3ccccc23)c1O | 99.9% (inactive) |
| Cn1cc(-c2ccc3c(c2)ncn3-c2ccc(CC(=O)Nc3cc(C(C)(C)C)on3)cc2)cn1 | 58.5% (inactive) |
| COc1ccc2nc(-c3ccc(Cl)cc3)cc(C(=O)N3N=C(c4ccc(N)cc4)CC3c3ccccc3)c2c1 (centres undefined) | 49.6% (inactive) |
| COc1cc(C(=O)Nc2cc(O)c(C/C=C(\C)CCC=C(C)C)c(O)c2)cc2c1O[C@]1(C)CC[C@@H](O)C(C)(C)[C@H]1C2 | 32.2% (inactive) |
| C=C(C)[C@@H]1CC[C@]2(C(=O)NCCCO)CC[C@]3(C)[C@H](CC[C@@H]4[C@@]5(C)CCCNC(C)(C)[C@@H]5CC[C@]43C)[C@@H]12 | 85.4% (inactive) |
| Nc1ccc2c(c1)C(=O)C(=O)c1c-2nc2ccccn12 | 9.2% (active) |
| CC(C)NS(=O)(=O)c1cccc(-c2ccc3c(=O)n(CCCN)c4c(c3c2)C(=O)c2ccccc2-4)c1 | 111% (inactive) |
| CCSc1nc(Cl)c(C#N)c(-c2ccc(F)cc2)n1 | 92.7% (inactive) |

| SMILES | growth |
| --- | --- |
| COc1ccc(-c2[nH]c3ccc(OC)cc3c2C=C(C#N)C#N)cc1 | 76.2% (inactive) |
| OCCNc1nc(NCCO)nc(Nc2ccc(C3=NN(c4cc(Cl)cc(Cl)c4)C(c4ccccc4)C3)cc2)n1 (centres undefined) | 58.7% (inactive) |
| COc1ccc2[nH]c(=O)c(/C=C/C(=O)c3ccccc3OC)cc2c1 | 17% (inactive) |
| CC(=O)Nc1nc2c(c(N)c1C#N)C(c1cccc(Cl)c1)C1=C(CCCC1=O)N2c1sc2c(c1C#N)CCCC2 (centres undefined) | 69.7% (inactive) |
| C#C[C@@]1(O)[C@@H](CO)O[C@@H](n2cnc3c(-c4ccccc4)ncnc32)[C@@H]1O | 112% (inactive) |
| COc1cc(-c2cn(-c3ccc(Cl)c(Cl)c3)c(=O)[nH]2)cc(OC)c1OC | 81.6% (inactive) |
| Nc1ccc(C2=NN(C(=O)c3cc(-c4ccc(Cl)cc4)nc4ccccc34)C(c3ccccc3)C2)cc1 (centres undefined) | 34.1% (inactive) |
| Cc1c(Cl)cccc1NC(=O)c1sc2nc3c(cc2c1N)COCC3 | 26.5% (inactive) |
| CC1CCN(CCCCCOc2ccc3oc4ccccc4c(=O)c3c2)CC1 | 87.5% (inactive) |
| O=S(=O)(Nc1nccs1)c1ccc(Nc2nc(-c3ccncc3)cs2)cc1 | 101% (inactive) |
| N#Cc1c(-c2ccc(F)cc2)nc(N/N=C/c2cccc(O)c2)nc1N1CCOCC1 | 96.1% (inactive) |
| COc1cc(-c2csc(NC(=O)Nc3cc(Cl)cc(Cl)c3)n2)cc(OC)c1OC | 9% (active) |
| COc1ccc(C(=O)c2cc(F)c(F)c(OC)c2F)cc1OC(=O)CCl | 39.1% (inactive) |
| Cc1c(Cl)cccc1NC(=O)c1sc2nc3c(cc2c1N)CCCCCC3 | 29.1% (inactive) |
| C#C[C@@]1(O)[C@@H](CO)O[C@@H](n2cc(-c3ccco3)c3c(N)ncnc32)[C@@H]1O | 94.4% (inactive) |
| COc1cc(/C=C/C(=O)c2ccc(NC(=O)CSc3nnc(-c4cc(OC)c(OC)c(OC)c4)n3-c3ccccc3)cc2)cc(OC)c1OC | 35.8% (inactive) |
| COc1ccccc1C(=O)/C=C/c1cc2cccc(OC)c2[nH]c1=O | -4.63% (active) |
| CN1C(=O)c2cc(Cl)nc3c(NC(=O)c4cccc(Cl)c4)c(Cl)c(NC(=O)c4cccc(Cl)c4)c1c23 | 2.15% (active) |
